PubChem BioAssay (EPA / NIEHS)
Activity calls are given as the source filed them. How the source made its calls: active means hit-call score of the fitted dose curve at least 0.9, where 1 is the maximum; inactive means score below 0.9.

Assays:
Details in all cases: mRNA level, 48 h; actives raise or lower the signal
[1] = read-out: MYC, MYC (gene 4609); assay: LTEA_HepaRG_MYC: Life Technologies and Expression Analysis (LTEA) Assay for MYC using HepaRG (AID 2283518)
In short: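 HepaRG, ~100,000 cells/well, collagen I; 48 h plating; serum-free induction medium; 48 h dosing, duplicate, 100 uM top, half-log, 0.5% DMSO; total RNA → qRT-PCR MYC; gain/loss fit vs DMSO.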

[2] = read-out: matrix metalloproteinase-3 (MMP3), MMP3 (gene 4314); assay: LTEA_HepaRG_MMP3: Life Technologies and Expression Analysis (LTEA) Assay for matrix metalloproteinase-3 (MMP3) using HepaRG (AID 2283519)
In short: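 qRT-PCR read-out of MMP3 mRNA (normalised to three housekeeping genes) in HepaRG liver cells after 48 h chemical exposure; 8-point half-log series, top 100 uM, 0.5% DMSO vehicle. Bidirectional curve fitting against DMSO baseline.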

[3] = read-out: Paternally Expressed 10 (PEG10), PEG10 (gene 23089); assay: LTEA_HepaRG_PEG10: Life Technologies and Expression Analysis (LTEA) Assay for Paternally Expressed 10 (PEG10) using HepaRG (AID 2283520);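 on AC50: differentiated HepaRG human liver cells in serum-free induction medium with 0.5% DMSO; PEG10 transcript by qRT-PCR normalised to ACTB GAPDH and POLR2A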
In short: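 PEG10 transcript measured by Fluidigm qRT-PCR, normalized to three housekeeping genes, in HepaRG cells treated 48 h (highest 100 uM, half-log steps, 0.5% DMSO vehicle). Cells plated 48 h before switching to serum-free induction medium.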

[4] = read-out: Nuclear factor NF-kappa-B p105 subunit (Homo sapiens) (UniProt P19838); assay: LTEA_HepaRG_NFKB1: Life Technologies and Expression Analysis (LTEA) Assay for Nuclear Factor Kappa B Subunit 1 (NFKB1) using HepaRG (AID 2283521);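 further: differentiated human HepaRG liver cells in serum-free induction medium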
In short: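 NFKB1 transcript was measured by TaqMan qRT-PCR on Fluidigm arrays, normalised to three housekeeping genes and fitted in both directions against 0.5% DMSO. HepaRG cells were dosed in duplicate for 48 h in serum-free induction medium, eight half-log steps from 100 uM.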

[5] = read-out: Protein phosphatase 2A (PPP2R4), PTPA (gene 5524); assay: LTEA_HepaRG_PPP2R4: Life Technologies and Expression Analysis (LTEA) Assay for Protein phosphatase 2A (PPP2R4) using HepaRG (AID 2283522)
In short: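 Expression was quantified by Fluidigm qRT-PCR normalised to three housekeeping genes after 48 h treatment. Human HepaRG cells received an 8-point series from 100 µM downward by half-logs, in duplicate with 0.5% DMSO vehicle and 1 mM phenobarbital as induction control.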

[6] = read-out: Phosphatase and tensin (PTEN), PTEN (gene 5728); assay: LTEA_HepaRG_PTEN: Life Technologies and Expression Analysis (LTEA) Assay for Phosphatase and tensin (PTEN) using HepaRG (AID 2283523)
In short: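 HepaRG, 48 h exposure, 8-pt half-log series from 100 uM top, 0.5% DMSO vehicle, duplicates. Readout: Fluidigm qRT-PCR of PTEN transcript; housekeeping normalization (ACTB, GAPDH, POLR2A). Gain or loss fitted relative to DMSO baseline.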

[7] = read-out: Pyruvate Dehydrogenase Kinase 4 (PDK4), PDK4 (gene 5166); assay: LTEA_HepaRG_PDK4: Life Technologies and Expression Analysis (LTEA) Assay for Pyruvate Dehydrogenase Kinase 4 (PDK4) using HepaRG (AID 2283525)
In short: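 HepaRG (human liver line), 48 h chemical exposure, 8-pt half-log CRC top 100 uM, 0.5% DMSO vehicle, duplicates. Readout: TaqMan qRT-PCR of PDK4 mRNA, housekeeping-normalized; gain/loss fit relative to DMSO baseline.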

[8] = read-out: NAD(P)H dehydrogenase [quinone] 1 (NQO1), NQO1 (gene 1728); assay: LTEA_HepaRG_NQO1: Life Technologies and Expression Analysis (LTEA) Assay for NAD(P)H dehydrogenase [quinone] 1 (NQO1) using HepaRG (AID 2283526)
In short: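 NQO1 transcript induction or loss measured by TaqMan qRT-PCR, referenced to three housekeeping genes and fitted bidirectionally against 0.5% DMSO. HepaRG cultures exposed 48 h, duplicate, eight-point half-log series, top 100 uM.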

[9] = read-out: Nuclear factor erythroid 2-related factor 2 (Homo sapiens) (UniProt Q16236); assay: LTEA_HepaRG_NFE2L2: Life Technologies and Expression Analysis (LTEA) Assay for Nuclear factor erythroid 2-related factor 2 (NFE2L2) Transcription Factor using HepaRG (AID 2283527)
In short: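 HepaRG, 48 h dosing, 8-pt half-log series from 100 uM in 0.5% DMSO, duplicates. Read-out: NFE2L2 mRNA by qRT-PCR (ACTB/GAPDH/POLR2A normalization). Bidirectional curve fit vs DMSO baseline.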

[10] = read-out: succinate dehydrogenase complex iron sulfur subunit B (SDHB), SDHB (gene 6390); assay: LTEA_HepaRG_SDHB: Life Technologies and Expression Analysis (LTEA) Assay for succinate dehydrogenase complex iron sulfur subunit B (SDHB) using HepaRG (AID 2283528)
In short: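 SDHB transcript level read by TaqMan qRT-PCR, housekeeping-normalised (ACTB, GAPDH, POLR2A), after 48 h chemical treatment of plated HepaRG cells; eight concentrations top 100 uM, half-log steps, 0.5% DMSO, duplicates; fitted both directions against DMSO.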

[11] = read-out: Signal transducer and activator of transcription 3 (Homo sapiens) (UniProt P40763); assay: LTEA_HepaRG_STAT3: Life Technologies and Expression Analysis (LTEA) Assay for Signal transducer and activator of transcription (STAT3) using HepaRG (AID 2283529)
In short: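 HepaRG, 48 h exposure, 8-pt half-log series (top 100 uM), 0.5% DMSO vehicle, duplicates. Readout: STAT3 transcript by Fluidigm qRT-PCR, housekeeping-normalized; bidirectional fit vs DMSO baseline.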

[12] = read-out: solute carrier (SLCO1B1), SLCO1B1 (gene 10599); assay: LTEA_HepaRG_SLCO1B1: Life Technologies and Expression Analysis (LTEA) Assay for solute carrier (SLCO1B1) using HepaRG (AID 2283530)
In short: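 HepaRG, serum-free induction medium, 48 h dosing, 8-pt half-log from 100 uM, 0.5% DMSO vehicle, duplicates. Readout: SLCO1B1 mRNA, qRT-PCR, ACTB/GAPDH/POLR2A normalization; up or down fit vs DMSO.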

[13] = read-out: sulfotransferase 2A1 (SULT2A1), SULT2A1 (gene 6822); assay: LTEA_HepaRG_SULT2A1: Life Technologies and Expression Analysis (LTEA) Assay for sulfotransferase 2A1 (SULT2A1) using HepaRG (AID 2283531)
In short: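 Transcript levels of SULT2A1, quantified by qRT-PCR and normalized to three housekeeping genes, serve as the readout. Human HepaRG cultures receive test chemicals for 48 h at up to 100 uM in half-log steps, with 0.5% DMSO vehicle.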

[14] = read-out: Transforming Growth Factor (TGFA), TGFA (gene 7039); assay: LTEA_HepaRG_TGFA: Life Technologies and Expression Analysis (LTEA) Assay for Transforming Growth Factor (TGFA) using HepaRG (AID 2283532)
In short: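 qRT-PCR read-out of TGFA transcript, normalized to three housekeeping genes, fitted bidirectionally against 0.5% DMSO baseline. Human HepaRG cultures received chemicals for 48 h at eight half-log concentrations, top 100 uM.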

[15] = read-out: Transforming Growth Factor (TGFB1), TGFB1 (gene 7040); assay: LTEA_HepaRG_TGFB1: Life Technologies and Expression Analysis (LTEA) Assay for Transforming Growth Factor (TGFB1) Transporter using HepaRG (AID 2283533)
In short: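 HepaRG, 48 h post-plating, switched to serum-free induction medium; chemicals 100 uM top, half-log, 8 pts, 0.5% DMSO, dup; 48 h exposure; RNA → Fluidigm TaqMan qRT-PCR; norm ACTB/GAPDH/POLR2A; bidirectional fit vs DMSO.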

[16] = read-out: TIMP1, TIMP1 (gene 7076); assay: LTEA_HepaRG_TIMP1: Life Technologies and Expression Analysis (LTEA) Assay for TIMP1 using HepaRG (AID 2283534)
In short: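 Readout is TIMP1 mRNA level measured by qRT-PCR and normalized to three housekeeping genes. Human HepaRG cells were treated for 48 h in duplicate at eight concentrations up to 100 uM (0.5% DMSO); gain or loss fitted against DMSO.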

[17] = read-out: Tumor necrosis factor receptor 1 (TNFRSF1A), TNFRSF1A (gene 7132); assay: LTEA_HepaRG_TNFRSF1A: Life Technologies and Expression Analysis (LTEA) Assay for Tumor necrosis factor receptor 1 (TNFRSF1A) using HepaRG (AID 2283535)
In short: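 Read-out is TNFRSF1A transcript level by TaqMan qRT-PCR, normalized to three housekeeping genes, scored as gain or loss of signal versus 0.5% DMSO. Human HepaRG cells received test chemicals for 48 h at up to 100 uM (half-log series).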

[18] = read-out: Thyroid Hormone Responsive (THRSP), THRSP (gene 7069); assay: LTEA_HepaRG_THRSP: Life Technologies and Expression Analysis (LTEA) Assay for Thyroid Hormone Responsive (THRSP) using HepaRG (AID 2283536)
In short: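 qRT-PCR read-out (Fluidigm TaqMan), housekeeping-normalized (ACTB/GAPDH/POLR2A). HepaRG, 48 h chemical exposure, 8-pt half-log series from 100 uM in 0.5% DMSO, duplicates. Bidirectional curve fit vs 0.5% DMSO baseline.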

[19] = read-out: Cellular tumor antigen p53 (Homo sapiens) (UniProt P04637); assay: LTEA_HepaRG_TP53: Life Technologies and Expression Analysis (LTEA) Assay for Tumor Protein P53 (TP53) using HepaRG (AID 2283537)
In short: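 TP53 transcript measured by qRT-PCR, normalized to three housekeeping genes, after 48 h treatment of human HepaRG cultures with chemicals from 100 uM downward in half-log steps (0.5% DMSO vehicle, serum-free induction medium). Up- or down-regulation fitted against DMSO.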

[20] = read-out: solute carrier (SLC22A1), SLC22A1 (gene 6580); assay: LTEA_HepaRG_SLC22A1: Life Technologies and Expression Analysis (LTEA) Assay for solute carrier (SLC22A1) using HepaRG (AID 2283524);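 on AC50: differentiated human HepaRG liver cells in serum-free induction medium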
In short: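 qRT-PCR readout (TaqMan, Fluidigm arrays) of SLC22A1 transcript, normalized to three housekeeping genes; bidirectional curve fit relative to 0.5% DMSO vehicle. Differentiated human HepaRG cells, 48 h chemical exposure, top concentration 100 uM, half-log steps, eight points.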

Measured: AC50

Chain of Signal transducer and activator of transcription 3 (Homo sapiens) (P40763 whole entry, looked up): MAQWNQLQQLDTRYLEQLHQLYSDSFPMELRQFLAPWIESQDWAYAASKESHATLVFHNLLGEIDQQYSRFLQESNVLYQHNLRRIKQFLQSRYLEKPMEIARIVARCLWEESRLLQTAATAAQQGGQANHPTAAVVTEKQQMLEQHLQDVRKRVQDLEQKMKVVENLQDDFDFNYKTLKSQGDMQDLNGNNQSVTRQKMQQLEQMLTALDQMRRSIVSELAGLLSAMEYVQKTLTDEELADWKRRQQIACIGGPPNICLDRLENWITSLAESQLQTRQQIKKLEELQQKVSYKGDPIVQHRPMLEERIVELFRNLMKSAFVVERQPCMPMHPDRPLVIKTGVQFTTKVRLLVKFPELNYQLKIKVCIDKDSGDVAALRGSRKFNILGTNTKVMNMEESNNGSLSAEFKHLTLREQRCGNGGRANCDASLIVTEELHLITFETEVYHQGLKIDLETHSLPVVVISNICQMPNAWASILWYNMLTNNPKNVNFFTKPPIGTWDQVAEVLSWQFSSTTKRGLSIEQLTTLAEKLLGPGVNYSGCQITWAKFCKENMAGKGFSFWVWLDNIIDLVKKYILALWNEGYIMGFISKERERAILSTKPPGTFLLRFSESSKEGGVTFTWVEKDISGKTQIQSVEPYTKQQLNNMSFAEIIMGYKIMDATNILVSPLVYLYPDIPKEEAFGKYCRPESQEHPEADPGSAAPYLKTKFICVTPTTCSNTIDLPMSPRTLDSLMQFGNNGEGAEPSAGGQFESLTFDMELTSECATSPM
Chain of Cellular tumor antigen p53 (Homo sapiens) (P04637 whole entry, looked up): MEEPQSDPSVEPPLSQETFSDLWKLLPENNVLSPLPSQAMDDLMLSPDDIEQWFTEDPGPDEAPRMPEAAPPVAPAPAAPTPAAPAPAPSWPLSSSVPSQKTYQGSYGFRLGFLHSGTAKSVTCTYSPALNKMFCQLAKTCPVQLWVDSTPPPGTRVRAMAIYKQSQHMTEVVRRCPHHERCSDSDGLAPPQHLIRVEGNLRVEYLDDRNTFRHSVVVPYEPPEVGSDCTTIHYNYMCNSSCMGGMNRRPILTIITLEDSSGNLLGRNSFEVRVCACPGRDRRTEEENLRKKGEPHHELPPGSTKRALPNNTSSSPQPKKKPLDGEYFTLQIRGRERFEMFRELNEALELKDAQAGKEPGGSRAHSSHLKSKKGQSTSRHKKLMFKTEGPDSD
Chain of Nuclear factor erythroid 2-related factor 2 (Homo sapiens) (Q16236 whole entry, looked up): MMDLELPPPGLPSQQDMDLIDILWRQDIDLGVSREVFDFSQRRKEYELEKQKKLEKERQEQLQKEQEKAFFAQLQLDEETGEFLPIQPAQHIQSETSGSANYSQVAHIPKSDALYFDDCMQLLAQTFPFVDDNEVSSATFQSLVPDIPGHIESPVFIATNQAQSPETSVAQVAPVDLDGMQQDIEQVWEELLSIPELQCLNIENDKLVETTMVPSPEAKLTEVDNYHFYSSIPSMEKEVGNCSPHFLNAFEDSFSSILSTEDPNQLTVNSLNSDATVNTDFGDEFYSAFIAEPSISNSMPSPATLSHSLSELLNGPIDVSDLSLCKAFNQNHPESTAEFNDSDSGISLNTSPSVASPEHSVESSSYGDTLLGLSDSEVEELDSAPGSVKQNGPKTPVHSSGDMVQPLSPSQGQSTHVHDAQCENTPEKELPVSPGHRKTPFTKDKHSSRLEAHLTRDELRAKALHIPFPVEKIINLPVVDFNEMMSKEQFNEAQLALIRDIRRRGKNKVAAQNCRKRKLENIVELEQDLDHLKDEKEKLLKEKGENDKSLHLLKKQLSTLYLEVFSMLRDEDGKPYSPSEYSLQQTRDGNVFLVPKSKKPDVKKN
Chain of Nuclear factor NF-kappa-B p105 subunit (Homo sapiens) (P19838 whole entry, looked up): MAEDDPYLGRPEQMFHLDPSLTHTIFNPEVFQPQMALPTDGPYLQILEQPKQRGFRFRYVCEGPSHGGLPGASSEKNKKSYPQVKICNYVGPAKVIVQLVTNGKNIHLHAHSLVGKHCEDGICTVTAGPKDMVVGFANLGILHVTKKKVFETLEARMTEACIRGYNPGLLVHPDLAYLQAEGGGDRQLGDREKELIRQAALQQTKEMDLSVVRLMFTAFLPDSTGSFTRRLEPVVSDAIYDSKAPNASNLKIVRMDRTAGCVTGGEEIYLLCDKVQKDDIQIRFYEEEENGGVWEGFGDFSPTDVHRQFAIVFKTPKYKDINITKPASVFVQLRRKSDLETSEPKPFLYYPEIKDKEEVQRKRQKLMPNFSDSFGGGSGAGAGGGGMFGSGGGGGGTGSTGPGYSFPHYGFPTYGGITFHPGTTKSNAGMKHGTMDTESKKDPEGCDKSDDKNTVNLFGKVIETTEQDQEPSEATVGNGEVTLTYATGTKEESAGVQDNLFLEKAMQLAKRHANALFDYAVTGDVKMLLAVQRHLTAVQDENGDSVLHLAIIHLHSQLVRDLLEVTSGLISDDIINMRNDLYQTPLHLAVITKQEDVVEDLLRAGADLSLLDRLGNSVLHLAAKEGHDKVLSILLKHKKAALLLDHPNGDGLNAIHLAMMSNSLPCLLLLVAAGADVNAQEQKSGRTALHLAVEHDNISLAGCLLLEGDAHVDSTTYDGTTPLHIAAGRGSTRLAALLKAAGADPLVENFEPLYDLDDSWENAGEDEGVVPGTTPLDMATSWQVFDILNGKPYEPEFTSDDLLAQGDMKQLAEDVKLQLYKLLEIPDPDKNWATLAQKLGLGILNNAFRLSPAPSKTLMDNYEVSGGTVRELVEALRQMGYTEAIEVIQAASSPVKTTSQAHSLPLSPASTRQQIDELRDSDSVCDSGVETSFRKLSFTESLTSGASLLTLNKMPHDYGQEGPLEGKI

COC(=O)c1ccccc1C(=O)O
not listed: [20]
inactive: all other assays above

C=CCOC(Cn1ccnc1)c1ccc(Cl)cc1Cl (stereo not drawn)
inactive: [6] | [10] | [11] | [15] | [16]
active: [1] 36 µM | [2] 75.2 µM | [3] 28.4 µM | [5] 87.5 µM | [7] 29 µM | [8] 50 µM | [9] 21.8 µM | [12] 35 µM | [13] 36.4 µM | [14] 50 µM | [17] 77.8 µM | [18] 36.2 µM | [19] 12.2 µM

CCCCC(CC)COC(=O)c1ccccc1C(=O)O (stereo not drawn)
active: [7] 79.9 µM
not listed: [4] | [20]
inactive: all other assays above

CCCCCOC(=O)COc1cc(N2C(=O)C3=C(CCCC3)C2=O)c(F)cc1Cl
not listed: [4] | [10] | [19] | [20]
inactive: all other assays above

S=C([S-])NCCNC(=S)[S-].[Mn+2]
active: [1] 8.74 µM | [3] 0.302 µM | [5] 5.29 µM | [6] 4.48 µM | [7] 5.86 µM | [11] 1.94 µM | [12] 3.85 µM | [13] 3.76 µM | [14] 7.01 µM | [17] 3.32 µM | [18] 0.835 µM
inactive: [2] | [8] | [9] | [15] | [16]

CSC(=O)c1cccc2nnsc12
not listed: [4] | [10]
inactive: all other assays above

CN(C)C(=O)Nc1ccc(Cl)c(Cl)c1
active: [1] 68.8 µM | [3] 63.8 µM | [20] 51.5 µM | [9] 83.3 µM | [18] 27.2 µM
not listed: [4] | [10]
inactive: all other assays above
